The sequences below were run on RARb homodimer (NR concentration 270 nM) (assay: PBM binding z-score (relative to random genomic background probes); higher = stronger binding; sequences stand for … in GC…GCGATTGACAGCGTAGAATGAAGG).
In short: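 Ligand-free nuclear receptor dimers were bound for 1 h to custom Agilent 4×180K protein-binding microarrays. Detection used antibodies against each partner (one per run). Binding z-scores rest on regression-normalized fluorescence, with random background probes as the reference.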
Sequence CGTCCAAGGTCAGAGAGGTCAGTCAATGCCGAGT has a PBM binding z-score of 5.37. For AGAATCAGGTTATTAAGATCAGGGAATTGCGGTC, the PBM binding z-score was 0.785. GATACAGCGTCAAGGCCAGAGTACGCGTATTGAT showed a PBM binding z-score of -0.276. ATCTCTAGGTAACAAGTTCAGTGGAAGAGAGGAC was tested, and the PBM binding z-score was 1.89. AGAATGAGGTTATCAAGATCAGGGAATTGCGGTC showed a PBM binding z-score of 1.07. GAGACTGGGGCAAAGCAGGTTACCATAAGGTTGG was tested, and the PBM binding z-score was 1.54. In the case of CAGACTGGGGCATAAGGTTACCATAAGCCAGCCC, the PBM binding z-score is reported as 1.78. In the case of CTCGAAAGGTCGGTTGAGGTGCGTATACGGATAA, the PBM binding z-score is reported as 1.76. For ATCGAAATGTCGAAGGTGAGTATACCCACCCGAA, the PBM binding z-score was -0.167. TCTAGTTGGTCACGGTGGTCACACACGACGGGTA showed a PBM binding z-score of 1.58. With AGAATGAGGTTATTTAGATCAGGGAATTGCGGTC the PBM binding z-score was 0.824. For TAGCCTAGGTCATGGCCCAGTATACCACGCGAAC, the PBM binding z-score was 3.06. Sequence GGTACGAGGGCATTCGAGTTGATAGCATGGCGAT has a PBM binding z-score of 0.849. In the case of CGAACTCGGTCAGAACAGGACAGTGAAGGATGAT, the PBM binding z-score is reported as 1.03. For CCTTACGGGTCCAGGTTATAGCACGGGTGGTACG, the PBM binding z-score was 0.293. Sequence CCTATTAGTTGAGCATAAGGGCAACCGAAGCTCG has a PBM binding z-score of 1.42. CCTGACGGGTCACTCCAGGTTATAGCATCGGAGT gave a PBM binding z-score of 2.89. CAAACTAGGTCACCGGAAGGTCAAATTCCGCATG showed a PBM binding z-score of 5.55. With TGAATGAGGTTAAAGATTAGGGAACGTGGCGTCG the PBM binding z-score was 0.481. Work on GCTATTAGTTGAAAGGGCTACCGAATGATTCTCG yielded a PBM binding z-score of 0.228. In the case of TCAGACAGGTGAAGGTAACTCTGGTACGCAGTCG, the PBM binding z-score is reported as 0.721. Sequence ATCTCTAGGTCAGACTCAGTTCAGTGAAGAACGC has a PBM binding z-score of 3.14.

Reference: the supplement of paper PMC6555819
